Most compounds without a hit are left out; they make up all but 3.4% or so of the library.
PP1 inh = PP1-alpha phosphatase inhibitors, primary screen, counter-screen for PP5 inhibitor project, biochemical, fluorescence, OMFP substrate, single point. Serine/threonine-protein phosphatase PP1-alpha catalytic subunit (Homo sapiens), P62136. hit rate 0.9% among 320,000. inhibition, % at 6.7 µM. purified PP1alpha. AID 2235, 2010;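 active means inhibition above the mean inhibition of all tested compounds plus 3 SD, computed separately for each screening campaign, cut at about 15% in these data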
PAFAH1B2 inh = PAFAH1B2 enzyme inhibitors, primary screen, biochemical, fluorescence polarization, human. hit rate 1.2% among 340,000. Platelet-activating factor acetylhydrolase IB subunit alpha2 (Homo sapiens), P68402. inhibition, % at 3.39 µM. recombinant PAFAH1B2, FP-rhodamine activity probe;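 active means inhibition above the mean of all tested compounds plus 3 SD, cut at about 24% in these data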;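 further: 0% = enzyme with DMSO and 100% = wells lacking PAFAH1B2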
Target sequence (P68402 whole entry, looked up): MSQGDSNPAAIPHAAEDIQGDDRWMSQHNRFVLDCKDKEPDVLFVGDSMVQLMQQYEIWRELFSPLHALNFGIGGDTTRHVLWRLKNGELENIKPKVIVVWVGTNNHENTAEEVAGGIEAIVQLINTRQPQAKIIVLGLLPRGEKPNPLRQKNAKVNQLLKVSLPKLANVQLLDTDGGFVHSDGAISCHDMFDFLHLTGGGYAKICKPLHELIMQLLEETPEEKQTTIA
PAFAH1B3 inh = PAFAH1B3 enzyme inhibitors, primary screen, biochemical, fluorescence polarization, human; Platelet-activating factor acetylhydrolase IB subunit alpha1 (Homo sapiens), Q15102; recombinant PAFAH1B3, FP-rhodamine probe; inhibition, % at 3.39 µM; hit rate 0.28% among 340,000;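 active means inhibition above the screen-wide average of all tested compounds plus 3 SD, cut at about 25% in these data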;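 further: 0% = enzyme with DMSO only and 100% = wells lacking PAFAH1B3 protein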
Target sequence (Q15102 whole entry, looked up): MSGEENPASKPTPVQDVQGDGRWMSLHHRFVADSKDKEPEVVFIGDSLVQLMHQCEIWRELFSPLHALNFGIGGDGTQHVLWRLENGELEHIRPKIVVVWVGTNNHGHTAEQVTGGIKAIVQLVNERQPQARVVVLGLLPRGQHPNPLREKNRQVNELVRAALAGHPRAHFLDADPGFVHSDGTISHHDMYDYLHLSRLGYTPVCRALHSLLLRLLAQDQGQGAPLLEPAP
PAFAH2 FP inh = PAFAH2 enzyme inhibitors, primary screen, biochemical, fluorescence polarization, human; Platelet-activating factor acetylhydrolase 2, cytoplasmic (Homo sapiens), Q99487; recombinant PAFAH2, FP-rhodamine activity probe; inhibition, % at 3.39 µM; hit rate 0.99% among 340,000; AID 492956, 2010;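 active means inhibition above the mean over all tested compounds plus 3 SD, cut at about 30% in these data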;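 further: inhibitors block probe labeling of enzyme so polarization drops; 0% = enzyme with DMSO and 100% = wells lacking PAFAH2 protein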
pPAFAH FP inh = pPAFAH enzyme inhibitors, primary screen, biochemical, fluorescence polarization, human. Platelet-activating factor acetylhydrolase (Homo sapiens), Q13093. recombinant pPAFAH, FP-rhodamine probe fluorescence polarization. inhibition, % at 3.39 µM. hit rate 1.5% among 330,000. AID 463082, 2010;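 active means inhibition above the mean inhibition across the screen plus 3 SD, cut at about 25% in these data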;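 further: inhibitors block binding of the rhodamine activity-based probe so polarization drops; 0% = enzyme with DMSO and 100% = wells lacking pPAFAH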
PP5 primary = PP5 phosphatase inhibitors, primary screen, biochemical, fluorescence. purified PP5c, OMFP substrate fluorescence. hit rate 0.18% among 320,000. inhibition, % at 6.7 µM;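 active means inhibition above the campaign's mean inhibition across all tested compounds plus 3 SD, cut at about 9.5% in these data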;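 further: 0% = DMSO only and 100% = 100 µM cantharidin control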
PAFAH2 FP conf = PAFAH2 enzyme inhibitors, confirmation, biochemical, fluorescence polarization, human | hit rate 65% among 2,300 | recombinant PAFAH2, FP-rhodamine activity probe | inhibition, % at 3.39 µM | shares compounds with PAFAH2 FP inh;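 active means mean inhibition over three repeats above a set limit taken from the earlier primary screen, cut at about 30% in these data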;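 further: inhibitor blocks binding of rhodamine activity probe so polarization falls; 0% = enzyme with DMSO and 100% = wells lacking PAFAH2 protein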
* = called active by the depositor; . = no result given.

SMILES	PP1 inh	PAFAH1B2 inh	PAFAH1B3 inh	PAFAH2 FP inh	pPAFAH FP inh	PP5 primary	PAFAH2 FP conf
O=C(OCc1cc(=O)n2ccsc2n1)c1ccccc1O	.	5	2	3	0	.	.
O=C1OC2(CCCCC2)OC(=O)C1=CNc1nc2ccccc2s1	-2	9	4	41*	-2	-1	21
O=C(COC(=O)/C=C/c1ccc(F)cc1)NC1CCCCCC1	.	0	3	89*	12	.	81*
N#CC(C(=S)Nc1ccccc1)c1nc2ccccc2[nH]1 (stereo not drawn)	-6	4	-1	16	8	3	.
COc1ccc(C(=O)OCC(=O)NC(Cc2ccccc2)C(C)=O)cc1S(=O)(=O)N1CCCC1 (stereo not drawn)	.	1	3	35*	.	.	32*
O=C(Oc1ccc(Cl)cc1)N1CCOCC1	-2	1	10	11	8	-1	.
COc1ccc(NC(=O)CSc2nnc(Cn3nnc4ccccc43)n2C)cc1	-4	-2	0	-5	-3	8	.
O=C(Nc1ccc(NC(=O)C23CC4CC(CC(C4)C2)C3)cn1)c1ccco1	3	12	1	-1	0	0	.
COc1ccc2nc(-n3c(O)c(C4=c5ccccc5=NC4=O)[nH]c3=S)sc2c1	15*	15	18	60*	21	3	40*
O=c1cc(-c2ccccc2)nc(SCc2ccc(F)cc2)[nH]1	4	17	3	12	4	2	.
Cc1ccc(-n2nc3c(=O)n(C(C)C(=O)NCc4ccc(Cl)cc4)nc(C)c3c2C)cc1 (stereo not drawn)	0	5	4	3	6	3	.
CC1CN(S(=O)(=O)c2ccc(Cl)c(S(=O)(=O)N3CC(C)OC(C)C3)c2)CC(C)O1 (stereo not drawn)	-5	8	2	-8	1	1	.
COc1cc(/C=C/C(=O)OCC(=O)Nc2ccc(C)c(S(=O)(=O)N3CCCCC3)c2)ccc1O	3	2	5	67*	11	3	73*
COc1cccc2cc(C(=O)N(Cc3cccs3)CC3CCCO3)c(=O)oc12 (stereo not drawn)	-2	6	14	-5	4	-2	.
O=C(NN1C(=O)NC2(CCCCC2)C1=O)c1cc2ccccc2o1	0	-2	5	-6	0	1	.
CCc1nnc(NC(=O)CSc2nnc(-c3ccccc3NC(=O)c3ccccc3)o2)s1	-2	4	3	34*	0	2	-3
COc1ccc(/C=C/C(=O)OCC(=O)N2CCCCCC2)c(OC)c1	-1	1	-11	44*	-1	2	36*
O=C(NCc1cccnc1)c1ccc(-c2cccc(Cl)c2Cl)o1	2	-3	5	3	8	1	.
O=C(O)CN1C(=O)/C(=C\c2ccccc2OCc2ccc(F)cc2)SC1=S	9	16	2	39*	14	2	35*
O=C(COC(=O)c1cc2ccccc2cc1O)NC1CCCCC1	.	3	5	48*	8	.	33*
N#C/C(=C\c1ccc(OCc2cccc(C(=O)O)c2)cc1)C(=O)NCc1ccco1	-10	12	13	37*	-3	4	28
CC(C)=C1C(=O)NN(c2cccc(Cl)c2)C1=O	3	8	6	9	23	0	.
O=C(COC(=O)C1CC2C=CC1C2)Nc1cccc(S(=O)(=O)N2CCCCCC2)c1 (stereo not drawn)	3	3	12	36*	16	3	24
O=C(NC(=S)NNC(=O)c1ccccc1O)c1ccco1	1	8	8	53*	9	0	42*
O=C(CNC(=O)c1cccc(F)c1)OCc1cc(=O)n2cc(Br)ccc2n1	0	-1	4	0	8	-4	.
SMILES	PP1 inh	PAFAH1B2 inh	PAFAH1B3 inh	PAFAH2 FP inh	pPAFAH FP inh	PP5 primary	PAFAH2 FP conf
O=C(CN(Cc1ccccc1F)C(=O)c1csnn1)NC1CCCCC1	0	4	6	0	4	2	.
Nc1ccc(C(=O)OCCc2ccccc2)cc1	0	7	1	18	9	2	.
CCc1ccc(NC(=O)c2noc3c2CCC3)cc1	-2	8	4	31*	12	2	10
O=C(COC(=O)/C=C/c1ccc(F)cc1)NC1CC1	.	-1	1	49*	2	.	37*
Cc1ccc(SCc2[nH]nc3c2C(c2ccc(C)o2)C(C#N)=C(N)O3)cc1 (stereo not drawn)	7	21	3	13	0	3	.
CCOC(=O)N1CCN(S(=O)(=O)c2ccc(C(=O)Nc3nnc(C)o3)cc2)CC1	7	6	3	16	1	1	.
Cc1ccccc1NC(=O)COC(=O)c1cccc(S(=O)(=O)N2CCCCC2)c1	-2	2	8	45*	8	-3	28
O=[N+]([O-])c1ccc(N=Nc2ccc(O)cc2O)cc1	2	-2	6	8	4	2	.
Cc1ccsc1C(=O)OCC(=O)NC1CCCC1	0	3	-3	63*	21	1	47*
O=C(O)CCc1ccc(-c2ccccc2)n1Cc1ccco1	1	13	0	8	16	-1	.
Cc1ccc(Nc2nc3c(c(=O)[nH]c(=O)n3C)n2Cc2ccc(F)cc2)cc1	0	6	-1	-2	6	-1	.
O=C(CSCC(=O)Nc1nccs1)Nc1ccccc1	0	6	2	2	6	2	.
COc1cc(/C=C/C(=O)OCC(=O)N2CCc3ccccc3C2)ccc1O	2	0	8	35*	8	0	36*
COc1cccc(NC(=O)COC(=O)c2ccc(F)cc2F)c1	-6	4	2	73*	21	2	61*
O=C(COC(=O)c1ccc2c(c1)OCO2)Nc1ccccc1	-2	1	4	84*	15	1	81*
Cc1ccc(C(=O)OCC(=O)NCc2cccs2)cc1S(=O)(=O)N1CCOCC1	0	-1	2	49*	14	0	38*
COc1ccc(C(=O)OCC(=O)NC2CCCC2)c(OC)c1	3	-1	0	70*	6	3	56*
COc1ccc(C(=O)OCC(=O)NCC2CCCO2)cc1S(=O)(=O)N1CCCc2ccccc21 (stereo not drawn)	-2	6	-2	34*	10	3	27

Assay outcomes deposited in PubChem BioAssay by The Scripps Research Institute Molecular Screening Center.
